Molecules are shown by their SMILES. Inconclusive results are not listed. Unmarked numbers belong to inactive results. Activity calls are given as the source filed them. Calls follow the shape of the dose curve; as a rule, active = well fitted activation curve with a large enough effect in the repeat runs; inconclusive = weak or mixed curves; inactive = no such curve, though single readings can be large or run the other way.
% is scaled to controls: 0 for no effect and ±100 for the full control effect; potency is read from the fitted curve at half-maximal effect.

The assay deals with Nuclear receptor subfamily 1 group I member 2 (Rattus norvegicus) (UniProt Q9R1A7). The experiment in a line: Rat pregnane X receptor (rPXR) activation by small molecules, qHTS assay (AID 1346983). Also: nearly all actives have a fitted effect of over 20% in size. The note with it: rPXR luciferase reporter cells, One-Glo luminescence, 24 h; max activation: stronger effect = higher value. The text has this: National Center for Advancing Translational Sciences [NCATS] NIH Chemical Genomics Center [NCGC] U.S. Environmental Protection Agency [EPA] National Institutes of Environmental Health Sciences [NIEHS] National Toxicology Program [NTP] Assay overview: The Pregnane X receptor (PXR), a ligand activated nuclear receptor plays a critical role in the regulation of genes involved in drug metabolism and transporters. PXR binds xenobiotics and when compounds interact with PXR produces enhanced expression of CYP3A genes. In humans PXR activation and CYP3A4 induction can be problematic due to their interactions with co-medicated drugs and decrease their efficacy or increase their own metabolism. However, there are known species-specific differences with regard to PXR activation that should be taken into account when animal PXR data are extrapolated to humans. A cell based rat PXR (rPXR) assay (developed by Puracyp, Inc., CA) was used to assess the activation of rPXR.
Nuclear receptor subfamily 1 group I member 2 (Rattus norvegicus), sequence (Q9R1A7 whole entry, looked up): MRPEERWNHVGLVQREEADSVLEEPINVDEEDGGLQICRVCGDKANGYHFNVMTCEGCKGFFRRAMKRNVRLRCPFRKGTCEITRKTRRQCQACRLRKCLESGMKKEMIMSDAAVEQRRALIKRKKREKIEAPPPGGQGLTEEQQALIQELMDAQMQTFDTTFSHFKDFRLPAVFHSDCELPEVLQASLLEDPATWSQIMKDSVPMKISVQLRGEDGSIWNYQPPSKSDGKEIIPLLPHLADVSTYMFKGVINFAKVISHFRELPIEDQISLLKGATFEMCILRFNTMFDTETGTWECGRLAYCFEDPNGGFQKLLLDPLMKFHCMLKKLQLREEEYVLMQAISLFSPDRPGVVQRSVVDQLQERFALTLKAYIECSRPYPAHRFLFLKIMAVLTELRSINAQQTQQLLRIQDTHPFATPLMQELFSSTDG
Assay Protocol Summary: rPXR cells were dispensed at 2,000 per well in 5uL of assay medium into white, solid-bottom 1536-well plates using a Multidrop Combi dispenser (Thermo Scientific). The assay plates were incubated at 37 C for 5hr before transferring 23 nL of test compounds dissolved in DMSO and positive control via Pintool station (Wako). The assay plates were incubated at 37 C for 24 hr. Then 5ul One-Glo assay reagent (Promega) was added to each plate by a Flying Reagent Dispenser (FRD, Aurora Discovery) and following 30 min incubation at room temperature, luciferase activity was quantified on a ViewLux plate reader (Perkin Elmer).
Consider `C[N+]1(CC2COC(c3ccccc3)(C3CCCCC3)O2)CCCCC1` (stereo not given), for which the max activation is -1.36%.
Regarding `COc1cc2nc(N(C)CCCNC(=O)C3CCCO3)nc(N)c2cc1OC` (stereo not given), the max activation is -4.32%.
On to `O=C(NCCO[N+](=O)[O-])c1cccnc1`, for which the max activation was -6.7%.
In the case of `CCCCC`, the max activation is -1.52%.
With `OCCN1CCN(CCCN2c3ccccc3C=Cc3ccccc32)CC1`, the max activation is -15.2%.
On to `C#C[C@]1(O)CC[C@H]2[C@@H]3CCc4cc(OC5CCCC5)ccc4[C@H]3CC[C@@]21C`, for which the max activation is -3.04%.
The same measure, in the same setting: with `O=C(O)C(S)C(S)C(=O)O` (stereo not given) the figure was -9.28%; with `CCCCCCCCCc1ccc(OCCOCCO)cc1`, -12.1%; with `CN1CCN(C(c2ccccc2)c2ccccc2)CC1`, -2.77%.
Turning to `CN(Cc1ccc(C(C)(C)C)cc1)Cc1cccc2ccccc12`, the max activation was 1.25%.
In the case of `CCCCC1=NC2(CCCC2)C(=O)N1Cc1ccc(-c2ccccc2-c2nn[nH]n2)cc1`, the max activation was -1.35%.
Regarding `N=c1ccn2c(n1)O[C@H]1[C@H](O)[C@@H](CO)O[C@H]12`, the max activation was 4.22%.
As for `Clc1ccc2c(c1)CCc1cccnc1C2=C1CCNCC1`, the max activation was -7.49%.
The same measure, in the same setting: with `CC(=O)NO` the figure was -0.0404%; with `CCN(CC)CCOC(=O)C(c1ccccc1)C1CCCCC1` (stereo not given), 1.58%; with `C#Cc1cccc(Nc2ncnc3cc(OCCOC)c(OCCOC)cc23)c1`, -7.82%.
Take `C=CCOc1ccccc1OCC(O)CNC(C)C` (stereo not given): the max activation is 5.72%.
Turning to `Nc1c(CC(=O)O)cccc1C(=O)c1ccc(Br)cc1`, the max activation was -2.12%.
Take `C[C@H]1C[C@H]2[C@@H]3CCC4=CC(=O)C=C[C@]4(C)[C@@]3(Cl)[C@@H](O)C[C@]2(C)[C@@]1(O)C(=O)CO`: the Potency was 5.62 µM (active).
With `CC(=O)c1ccc2c(c1)N(CCCN(C)C)c1ccccc1S2`, the max activation is -2.15%.
For the compound `CCCOC(C(=O)OC1CCN(C)CC1)(c1ccccc1)c1ccccc1`, the Potency is 15.8 µM (active).
In the case of `OC(CN1CCC(Cc2ccc(F)cc2)CC1)c1ccc(Cl)cc1` (stereo not given), the max activation is -1.2%.
Regarding `CCCCO`, the max activation was -3.27%.
On to `CCOCC(O)COc1ccc(NC(=O)CC[S+](C)C)cc1` (stereo not given), for which the max activation was -0.952%.
For the compound `C=C1C(=C/C=C2\CCC[C@]3(C)[C@@H]([C@H](C)/C=C/[C@@H](O)C4CC4)CC[C@@H]23)C[C@@H](O)C[C@@H]1O`, the max activation is 5.08%.
For the compound `CNCCCN1c2ccccc2CCc2ccccc21`, the max activation is -1.95%.
Turning to `Cc1cccc(C)c1OCC(=O)N[C@@H](Cc1ccccc1)[C@@H](O)C[C@H](Cc1ccccc1)NC(=O)[C@H](C(C)C)N1CCCNC1=O`, the Potency is 11.2 µM (active).
In the case of `NCc1ccccc1Sc1ccccc1CO`, the max activation is -1.62%.
`CO[C@@H]1[C@H](OC(=O)/C=C/C=C/C=C/C=C/C(=O)O)CC[C@]2(CO2)[C@H]1[C@@]1(C)O[C@@H]1CC=C(C)C`: the max activation was 0.0882%.
The same measure, in the same setting: next, `OCc1cc(C(O)CNCCCCCCOCCCCc2ccccc2)ccc1O` (stereo not given): 0.017%.
With `CCC(=O)O[C@]1(C(=O)CCl)[C@@H](C)C[C@H]2[C@@H]3CCC4=CC(=O)C=C[C@]4(C)[C@@]3(F)[C@@H](O)C[C@@]21C`, the Potency is 2.24 µM (active).
In the case of `Cc1cccc(C)c1NC(=O)CN(CC(=O)O)CC(=O)O`, the max activation is -0.0723%.
As to `CC(=O)c1ccc2c(c1)N(CCCN1CCC(CCO)CC1)c1ccccc1S2`, the max activation is -2.34%.
`COc1ccnc(CS(=O)c2nc3ccc(OC(F)F)cc3[nH]2)c1OC` (stereo not given): the max activation was 0.184%.
As for `CC1(c2ccccc2)OC(C(=O)O)=CC1=O` (stereo not given), the max activation is -1.39%.
`Nc1ncn([C@H]2C[C@H](O)[C@@H](CO)O2)c(=O)n1`: the max activation was 10.4%.
Turning to `c1ccc(CNCCNCc2ccccc2)cc1`, the max activation is -3.63%.
Take `O=C(c1ccc(F)cc1)C1CCN(CCn2c(=S)[nH]c3ccccc3c2=O)CC1`: the max activation is 1.09%.
Take `CN(C)CCCN1c2ccccc2Sc2ccccc21`: the max activation is -2.41%.
Same read-out and setting: with `O=C1[C@H]2CCCC[C@H]2C(=O)N1CCCCN1CCN(c2nsc3ccccc23)CC1` the figure was 2.09%.

Source of the values: PubChem BioAssay (Tox21).
